# From ChEMBL document CHEMBL1961873, “Compounds: GSK PKIS; Assays: Nanosyn kinase panel” (2012)
# Columns and labels:
# [1] = biological target: Sphingosine kinase 1 (Homo sapiens) (UniProt Q9NYA1); conditions: at 1 µM;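 also: mean SPHK1 inhibition value reported from the GSK PKIS kinase panel screen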
# [2] = biological target: T1, Sphingosine kinase 2 (Homo sapiens) (UniProt Q9NRA0); conditions: at 0.1 µM
# T1 sequence (whole entry): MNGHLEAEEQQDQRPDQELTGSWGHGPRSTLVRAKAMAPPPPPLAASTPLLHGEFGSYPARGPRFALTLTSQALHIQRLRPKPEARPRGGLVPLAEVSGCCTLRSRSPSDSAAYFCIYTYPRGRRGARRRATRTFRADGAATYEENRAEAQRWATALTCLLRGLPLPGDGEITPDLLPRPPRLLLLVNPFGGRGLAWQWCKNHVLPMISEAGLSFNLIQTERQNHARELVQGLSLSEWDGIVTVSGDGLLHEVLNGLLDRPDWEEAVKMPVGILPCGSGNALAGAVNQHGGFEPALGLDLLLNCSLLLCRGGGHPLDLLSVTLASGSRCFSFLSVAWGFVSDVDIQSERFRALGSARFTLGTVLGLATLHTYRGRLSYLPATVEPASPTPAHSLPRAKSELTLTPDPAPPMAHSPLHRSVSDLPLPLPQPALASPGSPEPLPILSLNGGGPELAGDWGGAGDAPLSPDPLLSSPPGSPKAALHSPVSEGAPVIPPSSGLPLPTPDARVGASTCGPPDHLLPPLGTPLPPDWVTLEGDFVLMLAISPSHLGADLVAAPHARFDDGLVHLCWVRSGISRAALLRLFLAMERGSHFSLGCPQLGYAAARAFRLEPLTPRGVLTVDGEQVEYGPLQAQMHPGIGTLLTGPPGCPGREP
# [3] = biological target: T1, Sphingosine kinase 2 (Homo sapiens); conditions: at 1 µM
# [4] = biological target: Casein kinase II subunit alpha (Homo sapiens) (UniProt P68400); conditions: at 0.1 µM
# [5] = biological target: Casein kinase II subunit alpha (Homo sapiens) (UniProt P68400); conditions: at 1 µM
# [6] = biological target: T2, Inhibitor of nuclear factor kappa-B kinase subunit alpha (Homo sapiens) (UniProt O15111); conditions: at 0.1 µM
# T2 sequence (whole entry): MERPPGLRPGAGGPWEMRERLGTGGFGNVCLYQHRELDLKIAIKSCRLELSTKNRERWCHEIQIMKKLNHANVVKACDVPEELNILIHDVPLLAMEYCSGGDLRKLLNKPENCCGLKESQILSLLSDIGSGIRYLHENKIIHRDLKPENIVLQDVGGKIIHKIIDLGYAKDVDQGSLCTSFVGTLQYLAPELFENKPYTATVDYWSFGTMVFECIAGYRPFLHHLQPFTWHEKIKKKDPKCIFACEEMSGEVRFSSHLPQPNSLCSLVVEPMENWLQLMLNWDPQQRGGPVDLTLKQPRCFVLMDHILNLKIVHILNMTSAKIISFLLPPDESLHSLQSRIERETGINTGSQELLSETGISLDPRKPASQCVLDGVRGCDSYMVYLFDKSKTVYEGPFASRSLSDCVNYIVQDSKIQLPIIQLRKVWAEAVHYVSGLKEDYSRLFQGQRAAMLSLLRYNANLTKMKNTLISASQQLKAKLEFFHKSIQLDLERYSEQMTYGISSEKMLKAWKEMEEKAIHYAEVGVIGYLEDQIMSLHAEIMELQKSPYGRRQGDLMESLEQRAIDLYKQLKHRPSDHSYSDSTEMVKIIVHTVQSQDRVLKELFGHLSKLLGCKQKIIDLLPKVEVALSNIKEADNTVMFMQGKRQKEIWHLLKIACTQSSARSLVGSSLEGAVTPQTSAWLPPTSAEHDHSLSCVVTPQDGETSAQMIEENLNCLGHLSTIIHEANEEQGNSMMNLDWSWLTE
# [7] = biological target: T2, Inhibitor of nuclear factor kappa-B kinase subunit alpha (Homo sapiens); conditions: at 1 µM
# [8] = biological target: T3, Inhibitor of nuclear factor kappa-B kinase subunit beta (Homo sapiens) (UniProt O14920); conditions: at 0.1 µM
# T3 sequence (whole entry): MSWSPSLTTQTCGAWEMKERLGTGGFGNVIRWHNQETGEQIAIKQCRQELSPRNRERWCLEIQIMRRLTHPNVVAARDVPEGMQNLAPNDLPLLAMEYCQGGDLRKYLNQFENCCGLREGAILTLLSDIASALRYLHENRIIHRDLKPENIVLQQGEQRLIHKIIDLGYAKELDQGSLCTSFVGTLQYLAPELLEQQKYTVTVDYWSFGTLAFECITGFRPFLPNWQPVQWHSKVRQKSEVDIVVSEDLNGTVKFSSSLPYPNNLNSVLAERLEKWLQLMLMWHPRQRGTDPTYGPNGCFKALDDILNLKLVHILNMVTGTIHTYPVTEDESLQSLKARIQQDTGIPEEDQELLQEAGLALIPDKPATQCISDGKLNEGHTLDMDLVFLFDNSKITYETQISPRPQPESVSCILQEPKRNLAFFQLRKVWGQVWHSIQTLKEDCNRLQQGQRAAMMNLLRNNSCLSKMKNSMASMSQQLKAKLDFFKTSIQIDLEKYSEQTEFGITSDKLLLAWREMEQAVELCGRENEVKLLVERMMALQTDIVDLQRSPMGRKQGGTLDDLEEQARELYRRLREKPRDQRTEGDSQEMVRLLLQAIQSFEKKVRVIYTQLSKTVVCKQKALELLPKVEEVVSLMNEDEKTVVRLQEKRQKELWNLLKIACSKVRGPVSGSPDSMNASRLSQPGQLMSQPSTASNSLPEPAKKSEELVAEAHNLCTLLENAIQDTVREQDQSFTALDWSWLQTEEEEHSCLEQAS
# [9] = biological target: T3, Inhibitor of nuclear factor kappa-B kinase subunit beta (Homo sapiens); conditions: at 1 µM
# [10] = biological target: T4, Inhibitor of nuclear factor kappa-B kinase subunit epsilon (Homo sapiens) (UniProt Q14164); conditions: at 0.1 µM
# T4 sequence (whole entry): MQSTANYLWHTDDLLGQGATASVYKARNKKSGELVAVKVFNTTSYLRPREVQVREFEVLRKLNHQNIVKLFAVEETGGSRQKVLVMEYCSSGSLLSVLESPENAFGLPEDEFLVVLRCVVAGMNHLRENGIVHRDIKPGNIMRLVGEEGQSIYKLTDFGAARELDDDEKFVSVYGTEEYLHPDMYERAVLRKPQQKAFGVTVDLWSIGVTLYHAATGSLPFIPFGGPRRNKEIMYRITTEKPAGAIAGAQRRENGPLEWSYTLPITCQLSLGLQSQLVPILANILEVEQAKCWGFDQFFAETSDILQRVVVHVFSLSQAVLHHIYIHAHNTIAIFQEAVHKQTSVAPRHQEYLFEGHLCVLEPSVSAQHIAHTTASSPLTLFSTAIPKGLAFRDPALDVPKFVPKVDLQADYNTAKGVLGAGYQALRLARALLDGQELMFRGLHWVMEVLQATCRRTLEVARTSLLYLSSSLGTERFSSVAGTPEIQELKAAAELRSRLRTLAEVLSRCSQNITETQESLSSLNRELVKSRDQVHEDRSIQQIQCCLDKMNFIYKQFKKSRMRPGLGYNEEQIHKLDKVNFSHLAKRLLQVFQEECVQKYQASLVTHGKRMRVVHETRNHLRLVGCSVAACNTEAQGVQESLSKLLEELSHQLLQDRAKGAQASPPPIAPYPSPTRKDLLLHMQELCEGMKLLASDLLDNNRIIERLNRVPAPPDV
# [11] = biological target: T4, Inhibitor of nuclear factor kappa-B kinase subunit epsilon (Homo sapiens); conditions: at 1 µM
# [12] = biological target: T5, Serine/threonine-protein kinase Nek1 (Homo sapiens) (UniProt Q96PY6); conditions: at 0.1 µM
# T5 sequence (whole entry): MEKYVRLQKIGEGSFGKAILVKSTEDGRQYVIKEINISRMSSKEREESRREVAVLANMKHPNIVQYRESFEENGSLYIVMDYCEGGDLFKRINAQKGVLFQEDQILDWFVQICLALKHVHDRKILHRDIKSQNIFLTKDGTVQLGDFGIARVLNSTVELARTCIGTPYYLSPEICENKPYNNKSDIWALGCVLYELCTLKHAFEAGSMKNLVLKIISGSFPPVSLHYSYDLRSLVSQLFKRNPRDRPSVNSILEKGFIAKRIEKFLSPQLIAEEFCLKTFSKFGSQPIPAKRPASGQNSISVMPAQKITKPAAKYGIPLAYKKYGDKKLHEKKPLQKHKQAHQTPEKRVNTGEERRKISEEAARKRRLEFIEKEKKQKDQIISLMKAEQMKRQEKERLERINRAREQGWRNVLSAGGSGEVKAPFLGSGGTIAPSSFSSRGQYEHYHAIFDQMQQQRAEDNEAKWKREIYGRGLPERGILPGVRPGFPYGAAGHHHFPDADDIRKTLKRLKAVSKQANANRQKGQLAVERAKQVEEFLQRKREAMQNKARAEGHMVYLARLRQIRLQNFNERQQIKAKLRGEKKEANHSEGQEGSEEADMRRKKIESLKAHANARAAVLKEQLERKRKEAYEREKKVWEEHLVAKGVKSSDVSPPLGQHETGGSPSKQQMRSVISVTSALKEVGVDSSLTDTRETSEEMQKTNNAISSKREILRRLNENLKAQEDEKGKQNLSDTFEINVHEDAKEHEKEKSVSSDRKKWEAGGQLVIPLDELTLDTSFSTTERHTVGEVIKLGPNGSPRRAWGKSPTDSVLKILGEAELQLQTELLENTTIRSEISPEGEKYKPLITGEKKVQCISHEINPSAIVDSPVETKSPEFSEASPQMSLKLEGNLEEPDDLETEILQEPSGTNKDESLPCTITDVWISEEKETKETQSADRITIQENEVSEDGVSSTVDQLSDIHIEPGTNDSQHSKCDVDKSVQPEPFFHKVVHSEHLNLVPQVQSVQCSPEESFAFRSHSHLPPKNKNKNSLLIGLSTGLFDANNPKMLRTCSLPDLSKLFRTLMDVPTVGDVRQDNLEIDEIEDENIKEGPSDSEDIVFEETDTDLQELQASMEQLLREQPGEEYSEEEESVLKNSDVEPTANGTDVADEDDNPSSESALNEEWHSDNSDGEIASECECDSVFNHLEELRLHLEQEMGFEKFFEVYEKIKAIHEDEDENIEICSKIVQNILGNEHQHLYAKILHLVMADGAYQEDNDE
# [13] = biological target: T5, Serine/threonine-protein kinase Nek1 (Homo sapiens); conditions: at 1 µM
# [14] = biological target: T6, Serine/threonine-protein kinase Nek2 (Homo sapiens) (UniProt P51955); conditions: at 0.1 µM
# T6 sequence (whole entry): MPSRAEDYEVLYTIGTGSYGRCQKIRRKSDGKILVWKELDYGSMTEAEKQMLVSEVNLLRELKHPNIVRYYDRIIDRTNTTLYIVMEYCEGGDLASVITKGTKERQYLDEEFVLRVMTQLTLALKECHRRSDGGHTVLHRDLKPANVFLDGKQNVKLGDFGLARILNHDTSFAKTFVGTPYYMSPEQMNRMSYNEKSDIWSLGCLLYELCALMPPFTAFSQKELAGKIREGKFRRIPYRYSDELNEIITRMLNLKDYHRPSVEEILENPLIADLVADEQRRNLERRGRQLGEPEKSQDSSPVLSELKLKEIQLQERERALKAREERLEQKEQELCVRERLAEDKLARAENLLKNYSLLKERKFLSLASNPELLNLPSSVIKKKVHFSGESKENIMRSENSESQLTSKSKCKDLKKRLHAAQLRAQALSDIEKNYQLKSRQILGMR
# [15] = biological target: T6, Serine/threonine-protein kinase Nek2 (Homo sapiens); conditions: at 1 µM
# [16] = biological target: Serine/threonine-protein kinase Nek6 (Homo sapiens) (UniProt Q9HC98); conditions: at 0.1 µM
# [17] = biological target: Serine/threonine-protein kinase Nek6 (Homo sapiens) (UniProt Q9HC98); conditions: at 1 µM
# [18] = biological target: Serine/threonine-protein kinase Nek7 (Homo sapiens) (UniProt Q8TDX7); conditions: at 0.1 µM
# [19] = biological target: Serine/threonine-protein kinase Nek7 (Homo sapiens) (UniProt Q8TDX7); conditions: at 1 µM
# [20] = biological target: T7, Serine/threonine-protein kinase Nek9 (Homo sapiens) (UniProt Q8TD19); conditions: at 0.1 µM;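 also: reported value is the mean percent inhibition of NEK9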
# T7 sequence (whole entry): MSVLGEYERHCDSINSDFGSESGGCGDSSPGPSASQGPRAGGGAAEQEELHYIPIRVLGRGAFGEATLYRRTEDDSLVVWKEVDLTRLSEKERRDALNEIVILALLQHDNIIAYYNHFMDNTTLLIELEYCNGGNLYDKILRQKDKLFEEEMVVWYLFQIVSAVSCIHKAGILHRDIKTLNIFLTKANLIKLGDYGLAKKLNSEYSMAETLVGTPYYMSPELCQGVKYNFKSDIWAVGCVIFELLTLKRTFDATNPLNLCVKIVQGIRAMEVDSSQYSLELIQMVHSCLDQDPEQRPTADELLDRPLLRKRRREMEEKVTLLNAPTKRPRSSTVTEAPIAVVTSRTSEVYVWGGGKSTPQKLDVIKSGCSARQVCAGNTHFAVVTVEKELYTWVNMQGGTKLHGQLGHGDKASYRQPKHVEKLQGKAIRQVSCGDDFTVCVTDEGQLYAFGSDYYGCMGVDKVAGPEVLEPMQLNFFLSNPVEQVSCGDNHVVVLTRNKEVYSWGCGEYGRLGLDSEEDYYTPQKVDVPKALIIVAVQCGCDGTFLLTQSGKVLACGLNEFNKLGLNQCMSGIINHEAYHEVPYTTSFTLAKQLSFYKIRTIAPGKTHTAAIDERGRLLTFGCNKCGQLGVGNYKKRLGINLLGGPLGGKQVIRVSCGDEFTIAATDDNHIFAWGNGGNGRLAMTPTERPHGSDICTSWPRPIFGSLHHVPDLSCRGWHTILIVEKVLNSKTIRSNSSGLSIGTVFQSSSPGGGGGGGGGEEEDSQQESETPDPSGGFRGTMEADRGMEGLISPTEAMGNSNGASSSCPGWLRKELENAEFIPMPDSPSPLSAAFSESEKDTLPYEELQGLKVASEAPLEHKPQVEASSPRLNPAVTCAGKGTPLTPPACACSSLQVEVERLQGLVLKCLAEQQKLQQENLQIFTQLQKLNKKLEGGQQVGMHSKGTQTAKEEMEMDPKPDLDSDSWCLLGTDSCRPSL
# Sequence of Casein kinase II subunit alpha (Homo sapiens) (P68400 whole entry, looked up): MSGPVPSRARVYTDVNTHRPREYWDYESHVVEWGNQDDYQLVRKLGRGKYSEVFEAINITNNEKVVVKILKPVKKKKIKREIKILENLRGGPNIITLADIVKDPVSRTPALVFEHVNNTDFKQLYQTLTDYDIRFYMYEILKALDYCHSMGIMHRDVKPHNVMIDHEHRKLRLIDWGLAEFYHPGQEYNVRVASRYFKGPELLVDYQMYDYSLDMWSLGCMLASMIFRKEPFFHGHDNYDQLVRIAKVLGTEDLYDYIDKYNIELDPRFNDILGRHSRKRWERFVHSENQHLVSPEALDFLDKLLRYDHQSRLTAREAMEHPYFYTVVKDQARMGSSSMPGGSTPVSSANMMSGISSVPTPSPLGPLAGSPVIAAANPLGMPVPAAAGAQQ
# Sequence of Serine/threonine-protein kinase Nek6 (Homo sapiens) (Q9HC98 whole entry): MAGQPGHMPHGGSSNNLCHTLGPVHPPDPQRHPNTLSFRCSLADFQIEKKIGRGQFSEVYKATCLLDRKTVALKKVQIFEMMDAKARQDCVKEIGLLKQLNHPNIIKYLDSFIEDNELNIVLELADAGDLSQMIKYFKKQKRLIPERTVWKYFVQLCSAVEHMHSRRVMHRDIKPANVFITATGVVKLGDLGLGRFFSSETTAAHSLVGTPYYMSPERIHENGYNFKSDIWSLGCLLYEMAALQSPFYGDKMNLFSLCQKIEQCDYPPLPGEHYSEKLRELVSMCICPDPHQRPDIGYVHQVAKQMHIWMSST
# Sequence of Serine/threonine-protein kinase Nek7 (Homo sapiens) (Q8TDX7 whole entry, looked up): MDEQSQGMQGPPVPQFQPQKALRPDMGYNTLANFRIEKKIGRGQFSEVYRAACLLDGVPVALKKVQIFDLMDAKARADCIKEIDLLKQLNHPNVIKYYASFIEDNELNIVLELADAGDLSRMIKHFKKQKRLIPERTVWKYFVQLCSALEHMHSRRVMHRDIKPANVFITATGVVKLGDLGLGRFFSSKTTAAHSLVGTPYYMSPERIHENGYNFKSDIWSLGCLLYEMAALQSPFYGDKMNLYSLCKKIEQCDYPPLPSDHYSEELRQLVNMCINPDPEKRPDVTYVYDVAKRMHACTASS
# Sequence of Sphingosine kinase 1 (Homo sapiens) (Q9NYA1 whole entry): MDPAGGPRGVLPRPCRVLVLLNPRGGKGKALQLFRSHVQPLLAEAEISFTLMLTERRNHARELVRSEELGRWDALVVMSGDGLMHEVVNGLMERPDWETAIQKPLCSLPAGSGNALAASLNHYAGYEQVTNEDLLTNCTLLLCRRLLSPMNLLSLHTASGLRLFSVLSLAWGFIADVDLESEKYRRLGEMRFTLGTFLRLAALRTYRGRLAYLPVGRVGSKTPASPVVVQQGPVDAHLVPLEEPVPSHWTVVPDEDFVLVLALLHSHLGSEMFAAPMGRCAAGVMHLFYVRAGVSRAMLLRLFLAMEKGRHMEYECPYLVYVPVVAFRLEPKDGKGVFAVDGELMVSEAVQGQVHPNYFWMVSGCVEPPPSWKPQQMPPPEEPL
SMILES,inhibition [1],inhibition [2],inhibition [3],inhibition [4],inhibition [5],inhibition [6],inhibition [7],inhibition [8],inhibition [9],inhibition [10],inhibition [11],inhibition [12],inhibition [13],inhibition [14],inhibition [15],inhibition [16],inhibition [17],inhibition [18],inhibition [19],inhibition [20]
COc1cc(Nc2ncc3c(C)nc(-c4cccc(Oc5ccccc5)c4)n3n2)cc(OC)c1OC,-0.76%,0.82%,0%,0.59%,12.7%,2.21%,-5.5%,1.1%,0.16%,2.97%,21.3%,2.64%,11.3%,7.11%,31.6%,2.7%,-0.99%,4.1%,1.98%,29%
C/C(Nc1ccc(S(N)(=O)=O)cc1)=C1/C(=O)Nc2ccccc21,2.7%,0.02%,0.53%,-0.1%,7.42%,4.91%,2.59%,-0.76%,1.17%,-2.73%,2.23%,-0.12%,0.52%,-0.14%,0.19%,-4.26%,-0.83%,–,-0.23%,2.83%
